bovine MsrA act = activates bovine MsrA enzyme. purified bovine MsrA, absorbance read-out. 0.3% of 360,000 active. activation, % at 10.6 µM; in the data active = activation above about 7.5%;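 also: 0% = vehicle and 100% = reference activator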
MsrA inh = inhibits bovine methionine sulfoxide reductase A | purified bovine MsrA, absorbance read-out | inhibition, % at 15.5 µM | 0.75% of 360,000 active; in the data active = inhibition above about 4.5%;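 also: 0% = vehicle wells with enzyme and 100% = reference inhibitor wells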
PLC-gamma1 inh = inhibitors of human phospholipase C gamma1 | purified PLC-gamma1, fluorogenic substrate, fluorescence | 0.84% of 370,000 active | AID 720700 | inhibition, % at 12.2 µM; in the data active = inhibition above about 9.5%
Target sequence (P19174 whole entry, looked up): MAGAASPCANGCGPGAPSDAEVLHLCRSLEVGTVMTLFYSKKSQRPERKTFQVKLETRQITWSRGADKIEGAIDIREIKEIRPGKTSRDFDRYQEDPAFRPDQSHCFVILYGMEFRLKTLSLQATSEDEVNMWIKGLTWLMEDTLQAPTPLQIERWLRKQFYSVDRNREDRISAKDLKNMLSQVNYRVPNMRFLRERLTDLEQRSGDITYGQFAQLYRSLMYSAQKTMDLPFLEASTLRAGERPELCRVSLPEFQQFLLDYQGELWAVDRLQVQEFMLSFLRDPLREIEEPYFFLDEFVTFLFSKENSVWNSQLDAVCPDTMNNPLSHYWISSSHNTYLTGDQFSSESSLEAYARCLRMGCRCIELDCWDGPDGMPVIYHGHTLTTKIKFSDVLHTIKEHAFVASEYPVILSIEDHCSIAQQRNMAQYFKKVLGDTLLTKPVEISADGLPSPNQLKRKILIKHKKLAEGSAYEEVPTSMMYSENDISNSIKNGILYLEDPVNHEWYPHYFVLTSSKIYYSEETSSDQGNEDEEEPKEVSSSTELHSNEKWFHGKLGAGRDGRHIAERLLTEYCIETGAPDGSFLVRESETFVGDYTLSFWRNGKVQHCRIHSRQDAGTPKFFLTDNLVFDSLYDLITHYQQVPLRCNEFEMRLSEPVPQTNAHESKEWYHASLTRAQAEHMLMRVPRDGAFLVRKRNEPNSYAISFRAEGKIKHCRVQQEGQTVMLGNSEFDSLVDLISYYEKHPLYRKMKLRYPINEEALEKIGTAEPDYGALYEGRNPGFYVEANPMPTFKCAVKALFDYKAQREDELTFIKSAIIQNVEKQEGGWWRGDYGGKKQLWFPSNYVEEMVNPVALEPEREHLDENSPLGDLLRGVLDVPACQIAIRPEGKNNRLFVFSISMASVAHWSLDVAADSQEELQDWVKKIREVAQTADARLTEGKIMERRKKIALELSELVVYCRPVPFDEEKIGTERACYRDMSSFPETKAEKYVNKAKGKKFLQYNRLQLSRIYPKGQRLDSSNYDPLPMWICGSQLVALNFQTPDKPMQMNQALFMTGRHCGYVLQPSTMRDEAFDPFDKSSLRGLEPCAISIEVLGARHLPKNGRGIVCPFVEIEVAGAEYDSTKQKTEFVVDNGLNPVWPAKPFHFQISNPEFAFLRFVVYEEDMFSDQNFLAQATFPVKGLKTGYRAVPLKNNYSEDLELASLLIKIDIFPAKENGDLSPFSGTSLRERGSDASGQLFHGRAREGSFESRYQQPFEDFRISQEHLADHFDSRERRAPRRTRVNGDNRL
PLCb3 inh = PLC-beta3 (human) inhibition, primary screen; Q01970; Purified PLC-beta3, fluorogenic substrate, fluorescence; inhibition, % at 12.2 µM; 0.18% of 370,000 active; AID 720704;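 also: 0% = median of compound wells on plate and 100% = full blocker control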
PLCg1 ctr = PLC-gamma1 inhibition, counter-screen for PLC-beta3 hits; shares compounds with PLC-gamma1 inh; purified PLC-gamma1, fluorogenic substrate, fluorescence; inhibition, % at 12.3 µM; 3.1% of 3,300 active; AID 743258; in the data active = inhibition above about 9.5%
PLCbeta3 conf = confirmation of human PLC-beta3 inhibitors; inhibition, % at 12.3 µM; purified PLC-beta3, fluorogenic substrate fluorescence; 1% of 3,300 active; shares compounds with PLC-gamma1 inh
Active calls of the source: *; i = inactive; . = not tested or not shown. Hits are enriched below; roughly 1.9% of the tested compounds scored in any of these assays. Rule as the data show it, unless noted: active = inhibition above about 11%; inactive = the rest.

SMILES | bovine MsrA act | MsrA inh | PLC-gamma1 inh | PLCb3 inh | PLCg1 ctr | PLCbeta3 conf
N#Cc1ccc2c(=O)n(-c3ccccc3)sc2c1 | 5 | -1 | 4 | 3 | . | .
COc1cc(-c2nnc(SCC(=O)c3ccccc3)o2)cc(OC)c1OC | -12 | 0 | 0 | -3 | . | .
COC(=O)c1cc(NC(=O)CC2SCCNC2=O)cc(C(=O)OC)c1 (stereo unspecified) | -10 | 0 | 2 | 2 | . | .
C[C@H]1C2CC(OC(=O)NCc3ccc(Cl)cc3)C(C2)[C@H]2CCCCN21 (stereo partly specified) | . | . | -2 | -4 | . | .
COc1ccc(NC(=O)c2ccccc2Oc2ccccc2)cc1 | -2 | -1 | 2 | -4 | . | .
COC(=O)c1ccc(NC(=O)CN2CCN(c3ccccn3)CC2)cc1 | -1 | 1 | 9.9* | -87 | -4 | -3
COc1ccc(-c2c(C(=O)c3ccccc3)[nH]c(N)c2C(=O)NCCc2c[nH]c3ccccc23)cc1 | . | 1 | -8 | -7 | . | .
COc1ccccc1NC(=O)COc1ccc(Br)cc1CNCCCN1CCOCC1 | -2 | -1 | 0 | 5 | . | .
O=C(NC(=S)Nc1cccc(Cl)c1N1CCOCC1)c1cccs1 | -1 | 1 | 9.9* | -2 | 1 | 1
COc1ccc(C(=O)O/N=C(\N)Cc2ccc([N+](=O)[O-])cc2)c(OC)c1 | -4 | 0 | 10* | -9 | -51 | -46
CCc1nc2sc3c(c2c(=O)n1N)CCC3 | -6 | 3 | 11* | 1 | -3 | -3
COC(=O)[C@]12C[C@H](CC(=O)NCc3cccc(C(F)(F)F)c3)C(=O)N(Cc3ccccc3)C1=C[C@H](COCc1ccccc1)O[C@@H]2C | . | . | 1 | 5 | . | .
CCN(CC)C1CCN(C(=O)c2cc(COc3ccccc3SC)on2)C1 (stereo unspecified) | -2 | 0 | 10* | -9 | -6 | -4
O=C(CSc1nnc(-c2ccccn2)n1-c1ccccc1)c1ccc2c(c1)OCO2 | . | . | 2 | 4 | . | .
C/C(=N\Nc1ccc([N+](=O)[O-])cc1[N+](=O)[O-])c1ccc(-n2nncc2C(C)(C)C)cc1 | 0 | 1 | 3 | 2 | . | .
CN1C(=O)[C@@](O)(c2cn(C)c3ccccc23)c2cc(F)ccc21 | . | 1 | 3 | 12* | -6 | -3
CCC(=O)Nc1ccc2c(c1)OC[C@@H](C)NC[C@@H](C)[C@@H](OC)CN(C)C2=O | . | 0 | 0 | -3 | . | .
COc1ccc(C(=O)C2CCCN(C(=O)CSC)C2)cc1OC (stereo unspecified) | 0 | 0 | 14* | 8 | -3 | 0
O=c1c(=O)n(O)c2ccccc2n1O | -3 | 2 | 13* | -1 | -6 | -2
CC(C)(O)C(O)COc1c2ccoc2cc2oc(=O)ccc12 (stereo unspecified) | 3 | 1 | -51 | -64 | . | .
COC(=O)c1cccc(NC(=O)Nc2ccc(Cl)cc2Cl)c1 | -8 | 1 | 9.9* | 2 | 7 | 4
COc1ccc(C(=O)CSc2nnc(-c3cccc(Cl)c3)n2Cc2ccco2)cc1 | . | . | 0 | -4 | . | .
COC(=O)[C@]12C[C@H](CC(=O)NCCc3ccccc3OC)C(=O)N(CCc3ccc(OC)c(OC)c3)C1=C[C@H](COCc1ccccc1)O[C@@H]2C | . | . | 13* | 6 | -4 | -1
COc1ccc(C2CCCN2C(=S)Nc2cccc(Cl)c2)cc1OC (stereo unspecified) | -3 | -1 | 3 | -2 | . | .
Cn1c(=O)c2c(nc(N3CCN(c4ccccn4)CC3)n2Cc2ccc(Cl)cc2Cl)n(C)c1=O | -5 | 0 | 11* | 7 | 4 | 1
SMILES | bovine MsrA act | MsrA inh | PLC-gamma1 inh | PLCb3 inh | PLCg1 ctr | PLCbeta3 conf
CC(C)n1nnnc1C1(C)CN(S(C)(=O)=O)CC(=O)N1Cc1cccc(C(F)(F)F)c1 (stereo unspecified) | . | . | 3 | 3 | . | .
CCCCS(=O)(=O)N1CCN(C(=O)C(=O)c2cccc(C(F)(F)F)c2)CC1 | . | 0 | 2 | 5 | . | .
COc1ccccc1Cc1c(-c2ccc(F)cc2)nc2c3ccccc3ccn12 | . | 1 | -14 | -16 | . | .
COc1cc(NS(=O)(=O)c2ccc(NC(=O)CN3C(=O)c4ccccc4C3=O)cc2)nc(OC)n1 | -5 | -1 | 12* | 5 | 3 | 10
Cc1ccc(C(C)C)c(OCC(O)CN2CC(C)OC(C)C2)c1 (stereo unspecified) | -2 | -1 | 15* | -1 | 0 | -3
COc1ccc(CNC(=O)c2cc(S(=O)(=O)N3CCCCC3)ccc2Cl)cc1OC | -1 | -1 | 1 | 13* | -4 | 3
CCOc1ccc(Cc2nc(C)c(CC(=O)N3CCOCC3)c(=O)[nH]2)cc1 | -1 | 0 | 11* | 3 | -5 | -3
COc1ccnc2c1c(=O)n(Cc1ccc(Cl)cc1Cl)c(=O)n2C | -2 | 0 | 9.8* | -4 | -14 | -9
O=S1(=O)C[C@@H](N2CC[C@@H](O)C2)[C@H](COCc2ccccc2)N1 | -2 | 1 | 10* | 10 | -1 | -1
Oc1ccc2[nH]cc(-c3cccs3)c2c1-c1ccccc1 | . | . | -15 | -20 | . | .
COC(=O)[C@]12C[C@H](CC(=O)NCc3ccc(OC)c(OC)c3)C(=O)N(Cc3ccccc3)C1=C[C@H](COCc1ccccc1)O[C@@H]2C | . | . | 3 | 2 | . | .
CN(C)CCN1CCN(C2CN(Cc3cn(Cc4ccccc4C(F)(F)F)nn3)S(=O)(=O)C2)CC1 (stereo unspecified) | -2 | -1 | -1 | 2 | . | .
CC1(C(=O)NS(=O)(=O)c2cccc(Cl)c2)CCN1C(=O)C/C=C/c1ccccc1 (stereo unspecified) | -10 | 0 | -6 | -14 | . | .
Cc1ccccc1C(=O)N1CCC(C(=O)N2CCN(Cc3ccc4c(c3)OCO4)CC2)CC1 | -4 | 1 | 12* | -1 | -4 | 1
COC(=O)c1cc(-c2ccc(F)c(Cl)c2)c(=O)n2c1CCC2 | . | . | -2 | -7 | . | .
CCOc1ccc(-c2noc(-c3ccncc3)n2)cc1OCC | -2 | 1 | -1 | 1 | . | .
O=S1(=O)c2ccc(Br)cc2OC[C@@H](Cc2ccccc2)N1Cc1cn(CC2CCCCC2)nn1 | . | . | 10* | 4 | -4 | -1
CCOC(=O)c1sc(=S)n(-c2cc(F)ccc2F)c1N | -1 | 2 | 1 | 3 | . | .
COC(=O)c1cccc(NC(=O)C(C)N2C(=O)c3ccccc3C2=O)c1 (stereo unspecified) | -1 | 1 | 10* | 6 | -3 | 1
Cc1cc(C)cc(N=Cc2ccc([N+](=O)[O-])s2)c1 | 5 | 3 | 0 | 1 | . | .
Cc1ccc(NC(=O)COc2cccc3ccc(C)nc23)c(Br)c1 | -3 | 1 | 13* | 1 | -8 | -5
COC(=O)[C@]12C[C@H](CC(=O)N3CCCC3)C(=O)N(Cc3cccc4ccccc34)C1=C[C@H](COCc1ccccc1)O[C@@H]2C | . | . | 9.5* | 3 | 4 | 7
O=C(C(=O)N1CCN(C(=O)C2CCC2)CC1)c1cccc(C(F)(F)F)c1 | . | 0 | 2 | 5 | . | .
COc1cc(OC)c(C(=O)Oc2ccc3c(c2)OCO3)cc1OC | -4 | 2 | 11* | 4 | 8 | 3
COc1ccccc1C(=O)Nc1ccc(C)cc1C(=O)c1ccccc1 | -1 | 2 | 9.7* | 4 | 0 | -1
COC(=O)C1CN(Cc2cn(Cc3ccc(C)cc3)nn2)CCS(=O)(=O)N1Cc1ccc(OC)cc1 (stereo unspecified) | . | . | 3 | 4 | . | .

Screens (PubChem)
